Source: PubChem (National Center for Advancing Translational Sciences (NCATS))
Pf growth 48h: Primary qHTS for delayed death inhibitors of the malarial parasite plastid, 48 hour incubation | P. falciparum luciferase growth in erythrocytes, 48 h | hit rate 5.9% among 310,000 | Potency, µM (doses to about 28.7 µM), for inactives: top-dose activity change, negative = inhibition, actives largely listed as inhibitors | AID 504832, 2011; note: % is set by controls: 0 for no effect and ±100 for the full control effect
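Luciferase-expressing P. falciparum in infected erythrocytes (2% hematocrit, 0.1% parasitemia final) in RPMI 1640/0.5% Albumax were exposed to compound for 48 hours at 37 C, 5% CO2; growth read as luminescence.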
NS1 inh: qHTS Assay for Inhibitors of Influenza NS1 Protein Function | hit rate 0.4% among 270,000 | Potency, µM (doses to about 46.1 µM), inactives show at the highest dose activity, positive = more growth; calls by dose curve; note: actives are rising curves; nearly all actives have a fitted effect of over 50% in size
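Compounds were scored for reversing the slow growth caused by influenza A NS1 in S. cerevisiae, measured by optical density at 600 nm. Assay medium contained 2% galactose at pH 6.0; NS1-free yeast of the same strain were the positive control.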
AMA1-RON2 inh: qHTS for Inhibitors of AMA1-RON; Towards Development of Antimalarial Drug Lead: Primary Screen; AlphaScreen AMA1-biotinylated RON2 peptide binding; hit rate 0.2% among 360,000; Potency, µM (series often up to 58.2 µM), without a hit: at the top dose activity change, negative = inhibition, hits mostly inhibitors;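 note: 0% = vehicle wells and -100% = peptide control; nearly all actives have a fitted effect of over 45% in size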
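AMA1 (3D7) with his tag at 25 nM final met compounds first, then biotinylated RON2 peptide at 25 nM; detection used donor plus acceptor beads, 10 µg/mL apiece, read by AlphaScreen after 30 min at room temperature.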
Sm TGR inh: qHTS Assay for the Inhibitors of Schistosoma Mansoni Peroxiredoxins | Schistosoma mansoni thioredoxin glutathione reductase (TGR), Q962Y6 | purified TGR, DTNB reduction, TNB absorbance 405 nm | Potency, µM (titrated, usually from 114 µM), for inactives: at the highest dose activity change, negative = inhibition, actives largely listed as inhibitors | hit rate 3% among 360,000 | AID 485364, 2010; note: % is set by controls: 0 for no effect and ±100 for the full control effect; nearly all actives have a fitted effect of over 60% in size
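First, TGR (20 nM dispensed) and NADPH were mixed with compound. Second, a 15 min room-temperature incubation followed. Third, further NADPH and then DTNB were added to start the reaction. Finally, TNB absorbance was monitored kinetically.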
Pf growth 96h: Primary qHTS for delayed death inhibitors of the malarial parasite plastid, 96 hour incubation; Potency, µM (doses to about 28.7 µM), inactives show at the top dose activity change, negative = inhibition, most hits filed as inhibitors; P. falciparum luciferase reporter growth, 96 h; hit rate 6.9% among 320,000; AID 504834, 2011; note: % is set by controls: 0 for no effect and ±100 for the full control effect
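Cell-based qHTS: luciferase-tagged P. falciparum in erythrocytes (2% hematocrit, 0.05% parasitemia final) incubated with compounds for 96 hours, 37 C, 5% CO2; luciferase detection reagent then added and luminescence measured.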
An asterisk follows results filed as active; ? = inconclusive; . = not tested or not shown; [ ] = dose if it differs, or a comment. Most compounds without a hit are left out; they make up all but 11% or so of the library. Unless noted, calls come from the whole dose curve; as a rule, active = well fitted curve in the direction sought with a large enough effect; inconclusive = small, poorly fitted or top-dose-only effect, or another doubt; inactive = no such curve, though single readings can be large; an effect the other way counts as inactive or inconclusive. Potency is the fitted concentration of half-maximal effect.

SMILES	Pf growth 48h	NS1 inh	AMA1-RON2 inh	Sm TGR inh	Pf growth 96h
CCN(CC)S(=O)(=O)c1cccc(NC(=O)c2cc(-c3cccs3)nn2-c2ccccc2)c1	-19%	?	-6%	1%	12µM*
O=[N+]([O-])c1cc(/C=N\Nc2ccccn2)ccc1Cl	24%	-13%	-1%	-6%	7.4µM*
CC1=C(C(=O)Nc2c(C)cc(C)cc2C)C2(CCN(C(C)C)CC2)OC1=O	.	.	.	25%	.
COc1ccc(-c2cn3cccnc3n2)cc1NC(=O)c1ccc(Br)o1	-9%	-46%	-10%	21%	10µM*
CCOCCCNC(=O)C1CCCN(S(=O)(=O)c2ccc(-n3cnnn3)cc2)C1 (centres undefined)	8%	4%	12%	-3%	43%
COc1ccccc1N(C)S(=O)(=O)c1ccc(C(=O)NCC(C)C)cc1	-14%	-15%	0%	5%	.
O=C(c1ccc([N+](=O)[O-])o1)N1CCCCCC1	.	.	-5%	.	.
CCCCn1c(CN2C(=O)c3ccccc3C2=O)nc2ccccc2c1=O	5%	0%	15%	0%	62%
CC(C)CN(CCNC(=O)CN1C(=O)COc2ccc(S(=O)(=O)N3CCC(C)CC3)cc21)CC(C)C	?	-6%	18%	26%	12µM*
CN(C(=O)C1CCC(=O)N(C2CC2)C1)C1CCCCC1 (centres undefined)	9%	-1%	1%	-6%	-19%
CCc1nc(N=C(N)N)nc2ccccc12	3.3µM*	.	.	5%	7%
COC(=O)c1c(NC(=O)CN2CCN(c3ccccc3)CC2)c2c(C)cccc2n1C	.	-53%	27%	3%[11.4 µM]	5.9µM*
COC(=O)c1cc2oc(C)cc2n1CC(=O)Nc1ccc(OC)c(OC)c1	.	.	.	-14%	.
CCC(C)c1ccc(NC(=S)NCCn2cc(Cl)cn2)cc1 (centres undefined)	9.3µM*	-38%	15%	-23%	?
COc1ccccc1-c1nnc2sc(C3CCCCC3)nn12	10µM*	-14%	0%	-2%	20%
Cn1nc(C(=O)Nc2nc(-c3ccccn3)cs2)c2ccccc2c1=O	4.1µM*	.	23%	-2%	3.3µM*
CCCC(=NC(C)CC)C1=C(O)CC(c2ccccc2)CC1=O (centres undefined)	2.9µM*	-62%	-26%	-3%	?
S=C(c1ccc(-c2ccc(Cl)c(Cl)c2)o1)N1CCOCC1	76%	-5%	-21%	45µM*	213%
COc1ccc(OC)c(NC(=O)c2cc3c(Cl)nc4ccccc4c3s2)c1	39%	27%	12%	-8%	0%
CCn1c(/C=C/c2ccccc2C)nc2ccccc2c1=O	1%	-16%	0%	4%	-15%
CC(C)c1onc(C(=O)NCCc2ccccc2)c1[N+](=O)[O-]	17%	.	15%	45µM*	?
COc1ccc(-c2c(C#N)c(N)nc3c2CCCCCC3)cc1OC	.	6%	-1%	-7%	-20%
COCCC1CCCCN1C(=O)c1cc(COc2cccc(C(C)=O)c2)on1 (centres undefined)	-2%	-16%	0%	-21%	5%
CCN(C(=O)CN1C(=O)NC(c2ccccc2)(c2ccc(C)c(C)c2)C1=O)C1CCS(=O)(=O)C1 (centres undefined)	?	.	-9%	-9%	13µM*
CCn1c(SCc2ccc(F)cc2)nc2ccccc2c1=O	-29%	-1%	4%	8%	-6%
Cc1c(C(=O)N2CCN(C)CC2)oc2ccc(S(=O)(=O)N3CCOCC3)cc12	-21%	-14%	4%	1%	8.3µM*
O=C(C1CCC1)N1CCc2cc(S(=O)(=O)N3CCN(c4ccccc4)CC3)ccc21	.	.	.	-2%	.
COC(=O)c1ccc(CN(C)S(=O)(=O)c2ccc(C)cc2)o1	-18%	-61%	1%	8%	12%
Cc1cc(C(=O)NC2Cc3ccccc3C2)c(C)o1	171%	-39%	-6%	-29%	276%
CC(C)(C)N(NS(=O)(=O)c1ccc(F)cc1)c1ccccc1	32%	-6%	7%	-12%	45%
